The experiment relates to Trypanosoma brucei. The experiment in a line: Trypanosoma brucei 72 hour study. It is filed as functional, organism-based. Details: scale not given: in the data most compounds retested in dose-response had high values.

In all, about 66,000 compounds went through this assay and about 960 (1.5%) showed an effect of 50% or more. The sample as a whole holds a higher share of strong results than the screen did.

`CC(=O)NCC(=O)N1CCCC(C(=O)c2ccc(C(C)(C)C)cc2)C1` (configuration not stated): the “Percent Effect” value (30.3 µM, […]) was -72.68%.
As for `CN(Cc1ccc(C#N)cc1)c1ncc(C(N)=O)cc1Cl`, the “Percent Effect” value (30.3 µM, […]) was 12.46%.
For the molecule `CCCc1cc(C(=O)N2CC(c3ccncc3)C2)ccn1`, the “Percent Effect” value (30.3 µM, […]) is listed as -10.84%.
Still for that read-out and setting: the same measure for `CCCN(C(=O)c1ccncc1)c1nc2c(s1)CCc1c-2cnn1C`: 55.53%; for `CCC(CC)C(CNC(=O)Nc1cnn(CCOC)c1)N(C)C` (configuration not stated): 100.4%.
For `COc1cc2c(c(OC)c1OC)CCN(CCN1CCCCC1)CC2`, where the note is “30 µM, 30.03 µM”, the “Percent Effect” value was found to be -20.4%.
The same measure, in the same setting: the same measure for `CC(C)CN1CCC(NC(=O)c2ccc(F)cc2Cl)CC1`: -22.52%.
`COc1ccc(CN2CCCCC2c2n[nH]cc2-c2cc(C)no2)cc1.Cl` (configuration not stated): the “Percent Effect” value (30.3 µM, […]) came out at 57.52%.
Still for that read-out and setting: then `O=C(c1cc2cc(F)ccc2[nH]1)N1CCC(Nc2cccnn2)CC1`, with -6.499%.
The same measure, in the same setting: the same measure for `CNC(=O)CC1CCN(Cc2nc(-c3ccc(SC)cc3)oc2C)CC1`: 15.19%; for `Nc1ncc(-c2ccc(C(F)(F)F)cc2)c(C2CCCNC2)n1` (configuration not stated): 90.9%.
`Cc1cc(C)n(-c2nc(C(=O)NCCN3CCC(C)CC3)cs2)n1`: the “Percent Effect” value (30.3 µM, […]) is recorded as 41.67%.
Take `Cc1ccc(N2CCC3(CCN(C(=O)c4ccsc4)CC3)CC2)nn1`: the “Percent Effect” value (30 µM, 30.03 µM) was 20.14%.
`CC(C)c1nc(CNC2CCN(S(C)(=O)=O)CC2)cs1`: the “Percent Effect” value (30.3 µM, […]) is -4.773%.
`CC(C)Cn1ccc2c(NC(=O)c3n[nH]c4c3CCC4)cccc21`: the “Percent Effect” value (30 µM, 30.03 µM) amounted to 8.967%.
Take `CCc1nc(C2CCCN2C(=O)c2cc[nH]n2)no1` (configuration not stated): the “Percent Effect” value by setting is: (10 µM) -9.958%; (30.3 µM, […]) 8.971%.
As to `O=C(NCc1ccco1)N1CCC(n2ccc(C(F)(F)F)n2)CC1`, the “Percent Effect” value (30 µM, 30.03 µM) is -15.14%.
Consider `O=C(O)C(F)(F)F.c1coc(CN2CC[C@H]3O[C@@H](COCC4CC4)CC[C@H]32)c1`, for which the “Percent Effect” value (30 µM, 30.03 µM) is -38.88%.
For `Cc1nc(CN2C(=O)CC[C@@H]3[C@H]2CCN3C2CCOCC2)cs1.O=C(O)C(F)(F)F`, the “Percent Effect” value (30 µM, 30.03 µM) was -42.08%.
Turning to `CC(=O)N1CCC2(CC1)CCN(C(=O)c1cccc(C(F)(F)F)c1)C2`, the “Percent Effect” value (30 µM, 30.03 µM) is 38.42%.
On to `Cc1nccc(NCc2cncc3c2CCN(CC2CC2)C3)n1.Cl.Cl`, for which the “Percent Effect” value (30.3 µM, […]) is recorded as -82.02%.
Take `COCCN1CCN(CCS(=O)(=O)c2cccc(OC)c2)CC1`: the “Percent Effect” value (30.3 µM, […]) is -9.149%.
Consider `COc1cccc(S(=O)(=O)CCN2CCN(CC(F)F)CC2)c1`, for which the “Percent Effect” value (30.3 µM, […]) was 100.9%.
With `COc1cccc(S(=O)(=O)CCN2CCN(CCO)CC2)c1`, the “Percent Effect” value (30.3 µM, […]) turned out to be 19.12%.
The same measure, in the same setting: the same measure for `O=C(NCC1CC1)[C@@H]1CCO[C@@H]2CCN(Cc3ccsc3)C[C@H]21.O=C(O)C(F)(F)F`: -183.8%.
Regarding `O=C1CC(c2ccc(O)cc2)c2c(c(C(=O)O)cn2-c2ccccc2)N1` (configuration not stated), for the setting “30 µM, 30.03 µM”, the “Percent Effect” value is on record as -5.69%.
In the case of `O=C1CC(c2cccc(O)c2)c2c(c(C(=O)O)cn2-c2ccccc2)N1` (configuration not stated), for the setting “30 µM, 30.03 µM”, the “Percent Effect” value amounted to 55.14%.
On the same count and under the same terms, the same measure for `O=C1CC(c2ccccc2)c2c(c(C(=O)O)cn2-c2ccccc2)N1` (configuration not stated): -0.2399%; for `CC(=O)N1CCC2(CCN(C(=O)c3cccc(C(F)(F)F)c3)CC2)C1`: -21.66%.
`Cc1ccc(NC(=O)Cn2cc(I)cn2)cc1C`: where the note is “30 µM, 30.03 µM”, the “Percent Effect” value is recorded as -62.87%.
For `COC(=O)CNC(=O)CCc1cc(Cl)cs1`, the “Percent Effect” value (30 µM, 30.03 µM) is 30.07%.
Consider `CC(C)NC(=O)CCNC(=O)CCc1cc(Br)cs1`, for which the “Percent Effect” value (30 µM, 30.03 µM) is given as -16.2%.
`CC(C)NC(=O)CCNC(=O)CCc1cc(Cl)cs1`: the “Percent Effect” value (30 µM, 30.03 µM) was found to be 67.45%.
On the same count and under the same terms, the same measure for `Cc1ccc(CN2CCC3(C2)C(=O)N(CC(C)C)c2ccccc23)s1` (configuration not stated): -8.12%.
With `CC(C)CN1C(=O)C2(CCN(Cc3ccc(F)cc3)C2)c2ccccc21` (configuration not stated), under “30.3 µM, […]”, the “Percent Effect” value amounted to 100.2%.
Take `CC(C)CN1C(=O)C2(CCN(Cc3ccoc3)C2)c2ccccc21.O=C(O)C(F)(F)F` (configuration not stated): the “Percent Effect” value (30.3 µM, […]) is recorded as -10.51%.
For `COCCN1CCC2(CC1)CC(NC(=O)COC)c1ccccc1O2.O=C(O)C(F)(F)F` (configuration not stated), the “Percent Effect” value (30.3 µM, […]) was -14.34%.
Take `CN(C)C(=O)c1n[nH]c2c1CN(CC1CCC1)C2.O=C(O)C(F)(F)F.O=C(O)C(F)(F)F`: where the note is “30.3 µM, […]”, the “Percent Effect” value is recorded as -41.36%.
Take `CC(C)CC(=O)N1C[C@@H]2CCN(c3ncccn3)C[C@@H]2C1.O=C(O)C(F)(F)F`: under “30.3 µM, […]”, the “Percent Effect” value is listed as -27.97%.
For `Cc1cnc(C(=O)N2C[C@H]3CN(Cc4nccs4)C[C@H]3C2)cn1`, the “Percent Effect” value (30 µM, 30.03 µM) was -50.26%.
For `O=C(N1CCCC1)N1Cc2nccn2CC(COc2cccnc2)C1.O=C(O)C(F)(F)F` (configuration not stated), for the setting “30.3 µM, […]”, the “Percent Effect” value is -5.824%.
Turning to `CC1(C)CN(C(=O)NCCc2ccn(-c3ccccc3)n2)CCO1`, the “Percent Effect” value (30 µM, 30.03 µM) was -25.69%.
On the same count and under the same terms, then `O=C(NCCNc1ccccn1)N1CCSCC1`, with -32.01%; and `O=C(NCCc1ccn(-c2ccccc2)n1)N1CCC1`, with 105.4%.
As for `O=C(NCCc1ccn(-c2ccccc2)n1)N1CCSCC1`, the “Percent Effect” value (10 µM) was found to be 92.88%.
With `O=C(NCc1nn(-c2ccccc2)c2c1CCC2)N1CCSCC1`, the “Percent Effect” value (30 µM, 30.03 µM) was -15.48%.

(Values after ChEMBL document CHEMBL3988442, “University of Dundee, Small-Polar-MMV Screening Library” (2021).)
